Reference: PubChem BioAssay
For some of these results: Results with a measured potency or affinity are listed apart. Activity calls are given as the source filed them. Unless noted, how the calls were made is not given here.

Experiments:
[1] = antimalarial activity against Dd2 strain (AID 2302;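 active means growth inhibition above 50% at the single 2 µM test dose, taken to imply half-maximal potency below 2 µM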;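 further: 0% = DMSO untreated growth and 100% = chloroquine plus artemisinin killed control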); conditions: P. falciparum Dd2 in RBCs, LDH growth readout, 72 h; at 2 µM; hits give high values
[2] = human hepatoma cell viability loss – ATP luminescence, cytotoxicity control for P. falciparum antimalarial project, primary screen (AID 2303;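 active means inhibition above 50%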;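 further: 0% = DMSO wells and 100% = digitonin-killed cells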); conditions: HepG2 viability, 24-48 h, at 10 µM, hits give high values
[3] = biological target: L-lactate dehydrogenase (Plasmodium falciparum (isolate CDC / Honduras)) (UniProt Q27743); test: PfLDH activity inhibition – cell lysate, 3D7 strain, counter-screen for P. falciparum growth inhibition project (AID 2304);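 further: 0% = vehicle and 100% = reference inhibitor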; conditions: P. falciparum 3D7 crude extract, LDH APAD/NBT absorbance; at 2 µM; hits give high values
Chain of L-lactate dehydrogenase (Plasmodium falciparum (isolate CDC / Honduras)) (Q27743 whole entry, looked up): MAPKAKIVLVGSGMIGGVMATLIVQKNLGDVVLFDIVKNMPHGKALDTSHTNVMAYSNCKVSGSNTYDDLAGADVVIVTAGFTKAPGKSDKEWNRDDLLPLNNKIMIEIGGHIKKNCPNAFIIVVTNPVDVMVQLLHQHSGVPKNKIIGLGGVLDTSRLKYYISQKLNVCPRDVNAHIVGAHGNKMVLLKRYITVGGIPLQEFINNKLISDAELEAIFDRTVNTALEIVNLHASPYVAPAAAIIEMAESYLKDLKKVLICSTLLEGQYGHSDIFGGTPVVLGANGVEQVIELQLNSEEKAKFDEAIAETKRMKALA

[4] = inhibition of 3D7 malaria parasite growth – strain 3D7 (AID 2306);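 further: 0% = DMSO wells and 100% = chloroquine plus artemisinin control wells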; conditions: P. falciparum 3D7 erythrocytic growth, LDH absorbance, 72 h; at 2 µM; hits give high values
[5] = biological target: Calcium-dependent protein kinase 1 (Plasmodium falciparum (isolate 3D7)) (UniProt P62344); test: PfCDPK1 kinase inhibitors, biochemical, TCAMS library (AID 1159585; cut-off not given, nearly all actives have IC50 up to about 0.98 µM;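 further: inhibitors leave more ATP so luminescence rises with inhibition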); conditions: recombinant PfCDPK1, Kinase-Glo ATP depletion luminescence
Chain of Calcium-dependent protein kinase 1 (Plasmodium falciparum (isolate 3D7)) (P62344 whole entry, looked up): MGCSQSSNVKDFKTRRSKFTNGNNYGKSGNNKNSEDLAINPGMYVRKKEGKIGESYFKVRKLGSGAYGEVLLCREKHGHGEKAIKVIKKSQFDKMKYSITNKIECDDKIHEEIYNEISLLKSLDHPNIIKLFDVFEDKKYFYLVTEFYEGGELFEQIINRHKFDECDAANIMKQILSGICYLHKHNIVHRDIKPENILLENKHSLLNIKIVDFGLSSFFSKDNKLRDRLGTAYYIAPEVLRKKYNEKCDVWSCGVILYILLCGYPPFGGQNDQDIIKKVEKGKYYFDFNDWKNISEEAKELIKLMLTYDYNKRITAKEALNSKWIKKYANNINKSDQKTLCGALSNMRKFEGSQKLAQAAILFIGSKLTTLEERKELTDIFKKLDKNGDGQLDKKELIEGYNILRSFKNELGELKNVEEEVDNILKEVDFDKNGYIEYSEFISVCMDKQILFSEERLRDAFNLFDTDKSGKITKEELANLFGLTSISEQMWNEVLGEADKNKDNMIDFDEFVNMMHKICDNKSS

[6] = biological target: Plasmodium falciparum protein kinase 6 (PK6, PF3D7_1337100) (UniProt Q8IDW1); test: PfPK6 kinase inhibitors, biochemical, TCAMS library (AID 1159586); conditions: recombinant PfPK6, Kinase-Glo ATP depletion luminescence
Chain of Plasmodium falciparum protein kinase 6 (PK6, PF3D7_1337100) (Q8IDW1 1-305): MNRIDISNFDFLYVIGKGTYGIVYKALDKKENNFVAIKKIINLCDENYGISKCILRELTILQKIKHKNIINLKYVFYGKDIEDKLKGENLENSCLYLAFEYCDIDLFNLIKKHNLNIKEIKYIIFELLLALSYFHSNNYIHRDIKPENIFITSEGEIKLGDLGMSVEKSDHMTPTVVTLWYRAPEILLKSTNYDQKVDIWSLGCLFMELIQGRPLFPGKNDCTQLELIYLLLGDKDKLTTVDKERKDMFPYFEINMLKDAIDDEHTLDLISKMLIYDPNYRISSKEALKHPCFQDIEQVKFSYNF

[7] = biological target: Protein kinase 7 (PK7), Plasmodium falciparum 3D7 (PF3D7_0213400) (UniProt Q7YTF7); test: inhibition of Plasmodium PK7 catalytic activity – biochemical, TCAMS antimalarial set, Kinase-Glo luminescence (AID 1159587); conditions: recombinant PfPK7, Kinase-Glo ATP depletion luminescence
Chain of Protein kinase 7 (PK7), Plasmodium falciparum 3D7 (PF3D7_0213400) (Q7YTF7 1-343): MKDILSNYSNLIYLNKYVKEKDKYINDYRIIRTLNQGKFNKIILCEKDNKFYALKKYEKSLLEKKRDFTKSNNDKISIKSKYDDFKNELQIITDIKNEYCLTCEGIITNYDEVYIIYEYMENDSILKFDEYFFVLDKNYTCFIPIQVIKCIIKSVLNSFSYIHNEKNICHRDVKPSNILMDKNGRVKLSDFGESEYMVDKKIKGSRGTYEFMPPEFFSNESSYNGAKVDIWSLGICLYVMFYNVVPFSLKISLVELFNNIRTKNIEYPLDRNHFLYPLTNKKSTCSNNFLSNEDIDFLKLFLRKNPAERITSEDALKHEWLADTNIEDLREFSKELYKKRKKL

[8] = biological target: Calcium-dependent protein kinase 4 (Plasmodium falciparum (isolate 3D7)) (UniProt Q8IBS5); test: PfCDPK4 kinase inhibitors, biochemical, TCAMS library (AID 1159588; cut-off not given, nearly all actives have IC50 up to about 0.91 µM); conditions: recombinant PfCDPK4, Kinase-Glo ATP depletion luminescence
Chain of Calcium-dependent protein kinase 4 (Plasmodium falciparum (isolate 3D7)) (Q8IBS5 whole entry, looked up): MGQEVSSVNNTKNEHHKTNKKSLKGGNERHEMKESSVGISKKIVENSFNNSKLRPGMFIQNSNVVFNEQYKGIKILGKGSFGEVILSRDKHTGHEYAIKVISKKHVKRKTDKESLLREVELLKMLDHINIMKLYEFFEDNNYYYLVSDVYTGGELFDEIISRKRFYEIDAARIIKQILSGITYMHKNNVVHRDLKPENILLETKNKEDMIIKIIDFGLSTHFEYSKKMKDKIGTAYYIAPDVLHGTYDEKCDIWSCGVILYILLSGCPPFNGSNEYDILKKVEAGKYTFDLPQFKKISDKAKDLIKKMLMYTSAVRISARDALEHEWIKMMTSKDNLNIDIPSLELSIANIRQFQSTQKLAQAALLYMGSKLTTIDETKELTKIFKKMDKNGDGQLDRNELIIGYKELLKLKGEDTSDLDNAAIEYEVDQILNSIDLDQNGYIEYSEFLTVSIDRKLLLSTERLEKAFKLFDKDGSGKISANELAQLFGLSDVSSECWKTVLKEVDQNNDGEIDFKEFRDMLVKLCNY

CCCCCOc1ccc(N2C(N)=NC(N)=NC2(C)C)cc1
active: growth inhibition [4] 97%
inactive: growth inhibition [1] -4% | inhibition [2] 24% | inhibition [3] -4% | outcome [5] | outcome [6] | outcome [7] | outcome [8]

N#Cc1ccc2c(c1)CN(CCC1CCC(NC(=O)c3cc4cc(OC(F)(F)F)ccc4[nH]3)CC1)CC2 (stereo not drawn)
inactive: growth inhibition [1] 19% | inhibition [2] 4% | inhibition [3] 4% | outcome [5] | outcome [6] | outcome [7] | outcome [8]
active: growth inhibition [4] 101%

CC(NC(=O)c1ccc(O)c(-c2ccc(Cl)c(Cl)c2)c1)C(=O)NCCN1CCCCC1 (stereo not drawn)
inactive: growth inhibition [1] 3% | inhibition [2] -2% | inhibition [3] 2% | outcome [5] | outcome [6] | outcome [7] | outcome [8]
active: growth inhibition [4] 97%

CN(C)CCN(C)C(=O)c1cc(-c2ccncc2)c(-c2ccc(Cl)c(O)c2)o1
active: growth inhibition [4] 97%
inactive: growth inhibition [1] 34% | inhibition [2] -11% | inhibition [3] 0% | outcome [5] | outcome [6] | outcome [7] | outcome [8]

CCCCNCc1ccc(-c2nc(CN(Cc3ccc(Cl)c(Cl)c3)C(=O)CN(C)C)cs2)cc1
inactive: inhibition [2] 36% | inhibition [3] 7% | outcome [5] | outcome [6] | outcome [7] | outcome [8]
active: growth inhibition [1] 51% | growth inhibition [4] 100%

CN1CCCC(CN2CCN(Cc3cccc(-c4cccc(-c5nc6ccccc6[nH]5)c4)c3)CC2)C1 (stereo not drawn)
inactive: inhibition [2] 45% | inhibition [3] -8% | outcome [5] | outcome [6] | outcome [7] | outcome [8]
active: growth inhibition [1] 99% | growth inhibition [4] 100%

CC1CCCN(Cc2cc(Cl)cc(Cl)c2O)C1 (stereo not drawn)
inactive: inhibition [2] 22% | inhibition [3] 5% | outcome [5] | outcome [6] | outcome [7] | outcome [8]
active: growth inhibition [1] 77% | growth inhibition [4] 89%

C=CCc1ccc(C[C@H](NC(=O)OC(C)(C)C)C(=O)OC)cc1
inactive: inhibition [3] 4% | outcome [5] | outcome [6] | outcome [7] | outcome [8]
active: growth inhibition [1] 98% | inhibition [2] 77% | growth inhibition [4] 98%

C=CCn1c(SCC(=O)Nc2cc(C)ccc2OC)nc2sc(C)cc2c1=O
active: growth inhibition [1] 86% | growth inhibition [4] 100%
inactive: inhibition [2] 6% | inhibition [3] -5% | outcome [5] | outcome [6] | outcome [7] | outcome [8]

Nc1cc(C=Cc2ccc([N+](=O)[O-])s2)nc2ccccc12
active: inhibition [2] 89% | growth inhibition [4] 98%
inactive: growth inhibition [1] 48% | inhibition [3] -7% | outcome [5] | outcome [6] | outcome [7] | outcome [8]

CCN1CCN(c2cc(C)c3cc(NC(=O)c4cccc([N+](=O)[O-])c4)ccc3n2)CC1
inactive: inhibition [3] -3% | outcome [5] | outcome [6] | outcome [7] | outcome [8]
active: growth inhibition [1] 73% | inhibition [2] 74% | growth inhibition [4] 99%

COc1ccc(-c2ccc(NC(=O)c3ccc(C#N)cc3)cc2)cc1CN1CCCC1
inactive: inhibition [2] 40% | inhibition [3] 5% | outcome [5] | outcome [6] | outcome [7] | outcome [8]
active: growth inhibition [1] 51% | growth inhibition [4] 95%

N#Cc1cccc(NC(=O)Nc2ccc3c(c2)CN(Cc2c[nH]c4ncccc24)C3)c1
active: growth inhibition [4] 99%
inactive: growth inhibition [1] 12% | inhibition [2] 0% | inhibition [3] 5% | outcome [5] | outcome [6] | outcome [7] | outcome [8]

COc1cc2nc(N(C)Cc3cc4c(Cl)cccc4s3)nc(N)c2cc1OC
active: growth inhibition [4] 90%
inactive: growth inhibition [1] 27% | inhibition [2] 32% | inhibition [3] 4% | outcome [5] | outcome [6] | outcome [7] | outcome [8]

COc1ccc(N(C)Cc2cnc3nc(N)nc(N)c3n2)cc1
active: growth inhibition [4] 98%
inactive: growth inhibition [1] -1% | inhibition [2] 15% | inhibition [3] 1% | outcome [5] | outcome [6] | outcome [7] | outcome [8]

Cc1cc(N(C)C)nc(Nc2ccc(NC(=O)c3c(F)cccc3Cl)cc2)n1
inactive: growth inhibition [1] 36% | inhibition [2] 15% | inhibition [3] 4% | outcome [5] | outcome [6] | outcome [7] | outcome [8]
active: growth inhibition [4] 90%

NS(=O)(=O)Cc1cccc(-c2ccnc3ccc(-c4cccc(S(N)(=O)=O)c4)cc23)c1
active: growth inhibition [4] 98%
inactive: growth inhibition [1] 42% | inhibition [2] 39% | inhibition [3] -2% | outcome [5] | outcome [6] | outcome [7] | outcome [8]

CC(C)C[C@H](NC(=O)c1cc2ccccc2s1)C(=O)N[C@H]1CCN(Cc2ccc(OC[C@@H]3CCCN3C)c3ccccc23)C1
active: growth inhibition [1] 93% | inhibition [2] 69% | growth inhibition [4] 101%
inactive: inhibition [3] -2% | outcome [5] | outcome [6] | outcome [7] | outcome [8]

COc1ccc2nc(C)cc(Nc3ccc(N4CCN(C)CC4)cc3)c2c1
active: growth inhibition [4] 101%
inactive: growth inhibition [1] 3% | inhibition [2] 1% | inhibition [3] -1% | outcome [5] | outcome [6] | outcome [7] | outcome [8]

COc1ccc(CN2CCN(Cc3cc(Cl)ccc3O)CC2CCO)c(C)c1C (stereo not drawn)
inactive: inhibition [2] 1% | inhibition [3] 3% | outcome [5] | outcome [6] | outcome [7] | outcome [8]
active: growth inhibition [1] 76% | growth inhibition [4] 94%

CCC(C)NC(=O)Cn1c2ncccc2c(=O)n1-c1ccc(C)cc1 (stereo not drawn)
inactive: inhibition [2] 4% | inhibition [3] 4% | outcome [5] | outcome [6] | outcome [7] | outcome [8]
active: growth inhibition [1] 63% | growth inhibition [4] 95%

O=C(/C=C/c1c(Cl)cccc1Cl)NC1CCC(CN2CCC(Cc3cc4ccccc4[nH]3)CC2)CC1 (stereo not drawn)
inactive: growth inhibition [1] 17% | inhibition [3] -1% | outcome [5] | outcome [6] | outcome [7] | outcome [8]
active: inhibition [2] 97% | growth inhibition [4] 91%

CCc1nc2nc(C)cc(Nc3cc(C)cc(C)c3)n2n1
inactive: inhibition [2] 21% | inhibition [3] 7% | outcome [5] | outcome [6] | outcome [7] | outcome [8]
active: growth inhibition [1] 96% | growth inhibition [4] 96%

O=C(Nc1ccc(Cl)cc1)Nc1cccc(-c2ccc(-c3nc4ccc(F)cc4[nH]3)cc2)c1
active: growth inhibition [1] 99% | inhibition [2] 73% | growth inhibition [4] 101%
inactive: inhibition [3] -1% | outcome [5] | outcome [6] | outcome [7] | outcome [8]

CCN(CCCN1CCCCC1)c1cc(C)nc(Nc2cc(F)cc(F)c2)n1
inactive: inhibition [2] 15% | inhibition [3] 5% | outcome [5] | outcome [6] | outcome [7] | outcome [8]
active: growth inhibition [1] 64% | growth inhibition [4] 102%

O=C(CSc1nc2ccc([N+](=O)[O-])cc2s1)Nc1ccccc1-c1ccccc1
inactive: growth inhibition [1] 49% | inhibition [2] -1% | inhibition [3] 0% | outcome [5] | outcome [6] | outcome [7] | outcome [8]
active: growth inhibition [4] 80%

CC(C)(CNC(=O)[C@@H]1CCCN(CCOc2ccc(F)c(F)c2)C1)c1nc(-c2ccc(Cl)c(O)c2)c(-c2ccncc2)[nH]1
inactive: inhibition [3] -1% | outcome [5] | outcome [6] | outcome [7] | outcome [8]
active: growth inhibition [1] 77% | inhibition [2] 72% | growth inhibition [4] 101%

Cc1ccn2c(N(Cc3ccccc3)C(=O)c3ccc(Cl)c(Cl)c3)c(-c3ccccc3)nc2c1
inactive: growth inhibition [1] -5% | inhibition [2] -20% | inhibition [3] -7% | outcome [5] | outcome [6] | outcome [7] | outcome [8]
active: growth inhibition [4] 95%

COc1cc(NC(=O)/C=C/c2cc(F)cc(F)c2F)cc(OCCN2CCC3(CC2)OCCO3)c1
active: growth inhibition [4] 98%
inactive: growth inhibition [1] 26% | inhibition [2] 17% | inhibition [3] -3% | outcome [5] | outcome [6] | outcome [7] | outcome [8]

CS(=O)(=O)c1ccc(-n2nc(C(F)(F)F)cc2-c2ccc(/C=N/OCC(=O)O)o2)cc1
inactive: growth inhibition [1] 0% | inhibition [2] -15% | inhibition [3] -7% | outcome [5] | outcome [6] | outcome [7] | outcome [8]
active: growth inhibition [4] 87%

CC(Oc1ccc(Cl)cc1)C(=O)Nc1cc(C(F)(F)F)ccc1N1CCOCC1 (stereo not drawn)
active: growth inhibition [1] 97% | growth inhibition [4] 97%
inactive: inhibition [2] 14% | inhibition [3] -6% | outcome [5] | outcome [6] | outcome [7] | outcome [8]

COc1cc2nc(N3CCC(CNC(=O)c4ccc(-c5ccc(-c6noc(C)n6)cc5)cc4)CC3)nc(N)c2cc1OC
active: growth inhibition [1] 100% | inhibition [2] 96% | growth inhibition [4] 98%
inactive: inhibition [3] 1% | outcome [5] | outcome [6] | outcome [7] | outcome [8]

Cc1cc(N(C)C)nc(Nc2ccc(NC(=O)c3ccccc3Cl)cc2)n1
active: growth inhibition [4] 88%
inactive: growth inhibition [1] 31% | inhibition [2] 3% | inhibition [3] -2% | outcome [5] | outcome [6] | outcome [7] | outcome [8]

COc1ccc(-c2ccc(NC(=O)c3cccc(C#N)c3)cc2)cc1CN1CCNCC1
active: growth inhibition [4] 101%
inactive: growth inhibition [1] 47% | inhibition [2] 30% | inhibition [3] 8% | outcome [5] | outcome [6] | outcome [7] | outcome [8]

O=C(O[C@H]1CN[C@H](C#Cc2cc3ncnc(Nc4ccc5c(ccn5S(=O)(=O)c5cccs5)c4)c3s2)C1)N1CCOCC1
inactive: growth inhibition [1] 48% | inhibition [2] -4% | inhibition [3] -1% | outcome [5] | outcome [6] | outcome [7] | outcome [8]
active: growth inhibition [4] 85%

c1ccc(C23N=C(Nc4nc5ccccc5[nH]4)NC2(c2ccccc2)NC(Nc2nc4ccccc4[nH]2)=N3)cc1 (stereo not drawn)
inactive: inhibition [2] 2% | inhibition [3] 3% | outcome [5] | outcome [6] | outcome [7] | outcome [8]
active: growth inhibition [1] 89% | growth inhibition [4] 97%

CC(=O)Nc1ccc(C(=O)Nc2cccc(-c3ccc(-c4nc5ccc(F)cc5[nH]4)s3)c2)cn1
active: growth inhibition [1] 97% | growth inhibition [4] 101%
inactive: inhibition [2] 33% | inhibition [3] 3% | outcome [5] | outcome [6] | outcome [7] | outcome [8]

O=C(Nc1ccc(-c2nc3cc4ccccc4cc3[nH]2)cc1)c1cccc(Br)c1
active: growth inhibition [1] 89% | inhibition [2] 50% | growth inhibition [4] 101%
inactive: inhibition [3] -5% | outcome [5] | outcome [6] | outcome [7] | outcome [8]

CCn1cc(C=C2Oc3c(ccc(O)c3CN3CCCCC3C)C2=O)c2ccccc21 (stereo not drawn)
active: growth inhibition [1] 80% | growth inhibition [4] 94%
inactive: inhibition [2] -6% | inhibition [3] 6% | outcome [5] | outcome [6] | outcome [7] | outcome [8]

Cc1cc(N(CCN2CCCCC2)CCN2CCCCC2)nc(Nc2ccc(Cl)cc2)n1
active: growth inhibition [1] 79% | growth inhibition [4] 101%
inactive: inhibition [2] 19% | inhibition [3] -4% | outcome [5] | outcome [6] | outcome [7] | outcome [8]

O=C(/C=C/c1ccc(C(F)(F)F)cc1)N1CCc2cc3nccc(N4CCN5CCC[C@H]5C4)c3cc21
active: growth inhibition [4] 86%
inactive: growth inhibition [1] 21% | inhibition [2] -7% | inhibition [3] -1% | outcome [5] | outcome [6] | outcome [7] | outcome [8]
